In ChEMBL document CHEMBL2218924, “A broad activity screen in support of a chemogenomic map for kinase signalling research and drug discovery” (Biochem J, 2013):

Tests used:
[1] = biological target: Insulin-like growth factor 1 receptor (Homo sapiens) (UniProt P08069); details: at 10 µM
[2] = biological target: T1, Protein kinase C zeta type (Homo sapiens) (UniProt Q05513); details: at 10 µM
T1 sequence (whole entry): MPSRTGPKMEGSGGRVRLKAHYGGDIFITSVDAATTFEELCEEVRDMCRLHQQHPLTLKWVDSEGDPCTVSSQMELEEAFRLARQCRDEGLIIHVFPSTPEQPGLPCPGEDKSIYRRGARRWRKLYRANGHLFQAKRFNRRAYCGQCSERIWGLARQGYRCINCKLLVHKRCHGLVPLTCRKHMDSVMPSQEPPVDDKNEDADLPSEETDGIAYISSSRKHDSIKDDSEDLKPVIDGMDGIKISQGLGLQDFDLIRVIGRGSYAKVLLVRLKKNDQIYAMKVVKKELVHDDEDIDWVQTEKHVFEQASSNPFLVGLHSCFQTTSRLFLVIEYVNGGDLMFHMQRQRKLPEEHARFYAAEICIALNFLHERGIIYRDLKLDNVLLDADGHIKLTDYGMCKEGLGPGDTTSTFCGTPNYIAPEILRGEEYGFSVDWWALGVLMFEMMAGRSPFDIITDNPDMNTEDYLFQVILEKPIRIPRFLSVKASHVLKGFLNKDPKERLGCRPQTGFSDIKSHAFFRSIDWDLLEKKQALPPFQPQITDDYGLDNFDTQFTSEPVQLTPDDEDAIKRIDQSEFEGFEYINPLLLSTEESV

[3] = biological target: Protein kinase C eta type (Homo sapiens) (UniProt P24723); details: at 1 µM
Chain of Protein kinase C eta type (Homo sapiens) (P24723 whole entry): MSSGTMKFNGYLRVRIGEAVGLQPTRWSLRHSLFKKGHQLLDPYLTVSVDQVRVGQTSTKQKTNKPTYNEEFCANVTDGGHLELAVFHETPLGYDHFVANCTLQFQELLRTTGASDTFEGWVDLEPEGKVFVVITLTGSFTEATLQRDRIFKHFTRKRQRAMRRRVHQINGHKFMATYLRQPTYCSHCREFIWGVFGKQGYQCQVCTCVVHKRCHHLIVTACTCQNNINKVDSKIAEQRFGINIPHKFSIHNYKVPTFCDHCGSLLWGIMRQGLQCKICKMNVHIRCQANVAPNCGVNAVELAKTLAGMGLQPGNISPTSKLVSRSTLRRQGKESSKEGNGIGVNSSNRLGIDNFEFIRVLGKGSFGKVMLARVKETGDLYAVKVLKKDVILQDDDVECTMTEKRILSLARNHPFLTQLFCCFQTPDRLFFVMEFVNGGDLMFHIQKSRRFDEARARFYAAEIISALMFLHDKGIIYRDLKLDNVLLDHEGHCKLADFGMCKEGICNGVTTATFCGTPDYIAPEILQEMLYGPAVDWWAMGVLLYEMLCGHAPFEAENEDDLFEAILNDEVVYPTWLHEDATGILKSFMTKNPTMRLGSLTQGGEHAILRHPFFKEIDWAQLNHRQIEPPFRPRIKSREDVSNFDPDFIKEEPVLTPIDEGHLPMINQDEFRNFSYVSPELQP

[4] = biological target: Protein kinase C eta type (Homo sapiens) (UniProt P24723); details: at 10 µM
[5] = biological target: Protein kinase C theta type (Homo sapiens) (UniProt Q04759); details: at 1 µM
Chain of Protein kinase C theta type (Homo sapiens) (Q04759 whole entry, looked up): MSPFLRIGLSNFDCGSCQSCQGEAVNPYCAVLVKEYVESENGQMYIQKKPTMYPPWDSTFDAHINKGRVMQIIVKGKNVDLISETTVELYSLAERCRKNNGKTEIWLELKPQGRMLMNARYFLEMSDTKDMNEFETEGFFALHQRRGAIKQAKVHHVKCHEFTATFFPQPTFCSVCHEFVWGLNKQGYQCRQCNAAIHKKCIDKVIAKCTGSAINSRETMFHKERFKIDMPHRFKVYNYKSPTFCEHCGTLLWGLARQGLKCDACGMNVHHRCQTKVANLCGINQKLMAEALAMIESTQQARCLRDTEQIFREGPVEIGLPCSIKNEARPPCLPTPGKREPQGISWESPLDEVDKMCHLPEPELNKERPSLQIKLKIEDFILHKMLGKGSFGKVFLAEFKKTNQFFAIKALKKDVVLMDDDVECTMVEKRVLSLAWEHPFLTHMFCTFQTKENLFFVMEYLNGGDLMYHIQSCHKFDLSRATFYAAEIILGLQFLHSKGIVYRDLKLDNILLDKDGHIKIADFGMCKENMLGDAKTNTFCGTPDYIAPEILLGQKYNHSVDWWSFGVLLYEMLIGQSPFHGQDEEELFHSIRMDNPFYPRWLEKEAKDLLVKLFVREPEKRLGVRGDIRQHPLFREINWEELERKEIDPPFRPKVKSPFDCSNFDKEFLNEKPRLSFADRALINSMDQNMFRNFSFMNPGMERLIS

[6] = biological target: Protein kinase C theta type (Homo sapiens) (UniProt Q04759); details: at 10 µM
[7] = biological target: T2, Protein kinase C iota type (Homo sapiens) (UniProt P41743); details: at 1 µM
T2 sequence (whole entry): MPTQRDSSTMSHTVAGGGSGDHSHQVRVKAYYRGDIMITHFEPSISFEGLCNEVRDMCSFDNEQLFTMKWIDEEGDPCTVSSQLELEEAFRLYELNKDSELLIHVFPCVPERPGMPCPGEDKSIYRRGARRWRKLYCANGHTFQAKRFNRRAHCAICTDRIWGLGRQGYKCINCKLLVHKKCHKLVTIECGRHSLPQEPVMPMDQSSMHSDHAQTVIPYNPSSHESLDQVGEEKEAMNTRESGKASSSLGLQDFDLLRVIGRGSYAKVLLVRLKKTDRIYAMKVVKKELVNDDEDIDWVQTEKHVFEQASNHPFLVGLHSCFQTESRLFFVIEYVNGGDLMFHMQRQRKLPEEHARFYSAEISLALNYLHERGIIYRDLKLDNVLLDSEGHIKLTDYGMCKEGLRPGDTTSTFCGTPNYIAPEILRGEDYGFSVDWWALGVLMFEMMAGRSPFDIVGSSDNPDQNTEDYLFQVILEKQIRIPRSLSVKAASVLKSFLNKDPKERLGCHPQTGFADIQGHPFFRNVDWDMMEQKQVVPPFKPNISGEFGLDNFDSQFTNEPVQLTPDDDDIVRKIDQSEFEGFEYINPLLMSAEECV

[8] = biological target: T2, Protein kinase C iota type (Homo sapiens); details: at 10 µM
[9] = biological target: T3, Serine/threonine-protein kinase D1 (Homo sapiens) (UniProt Q15139); details: at 1 µM
T3 sequence (whole entry): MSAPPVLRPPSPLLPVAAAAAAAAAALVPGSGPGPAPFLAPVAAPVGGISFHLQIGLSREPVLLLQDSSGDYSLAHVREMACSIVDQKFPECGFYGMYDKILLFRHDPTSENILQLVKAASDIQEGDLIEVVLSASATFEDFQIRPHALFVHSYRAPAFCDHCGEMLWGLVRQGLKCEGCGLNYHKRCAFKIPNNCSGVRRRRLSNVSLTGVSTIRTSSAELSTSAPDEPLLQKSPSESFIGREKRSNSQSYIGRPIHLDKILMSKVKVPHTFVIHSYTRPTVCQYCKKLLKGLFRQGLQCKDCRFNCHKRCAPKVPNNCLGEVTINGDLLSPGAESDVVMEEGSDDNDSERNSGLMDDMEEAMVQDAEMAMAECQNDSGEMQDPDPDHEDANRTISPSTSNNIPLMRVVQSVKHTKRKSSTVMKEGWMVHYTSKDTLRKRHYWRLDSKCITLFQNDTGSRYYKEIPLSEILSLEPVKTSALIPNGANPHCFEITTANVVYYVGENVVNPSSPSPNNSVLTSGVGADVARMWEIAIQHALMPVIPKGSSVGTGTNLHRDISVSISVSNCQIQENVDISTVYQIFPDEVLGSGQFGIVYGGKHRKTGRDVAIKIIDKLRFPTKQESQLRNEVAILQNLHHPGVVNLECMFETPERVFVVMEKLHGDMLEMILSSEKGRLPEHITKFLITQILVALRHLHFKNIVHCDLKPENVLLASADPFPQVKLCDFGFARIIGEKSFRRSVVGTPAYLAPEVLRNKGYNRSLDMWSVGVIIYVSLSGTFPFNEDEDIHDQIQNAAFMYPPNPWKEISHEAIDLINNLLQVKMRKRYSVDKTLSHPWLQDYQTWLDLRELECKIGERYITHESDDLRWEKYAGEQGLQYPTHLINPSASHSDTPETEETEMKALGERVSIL

[10] = biological target: T3, Serine/threonine-protein kinase D1 (Homo sapiens); details: at 10 µM
[11] = biological target: T4, Serine/threonine-protein kinase D2 (Homo sapiens) (UniProt Q9BZL6); details: at 1 µM
T4 sequence (whole entry): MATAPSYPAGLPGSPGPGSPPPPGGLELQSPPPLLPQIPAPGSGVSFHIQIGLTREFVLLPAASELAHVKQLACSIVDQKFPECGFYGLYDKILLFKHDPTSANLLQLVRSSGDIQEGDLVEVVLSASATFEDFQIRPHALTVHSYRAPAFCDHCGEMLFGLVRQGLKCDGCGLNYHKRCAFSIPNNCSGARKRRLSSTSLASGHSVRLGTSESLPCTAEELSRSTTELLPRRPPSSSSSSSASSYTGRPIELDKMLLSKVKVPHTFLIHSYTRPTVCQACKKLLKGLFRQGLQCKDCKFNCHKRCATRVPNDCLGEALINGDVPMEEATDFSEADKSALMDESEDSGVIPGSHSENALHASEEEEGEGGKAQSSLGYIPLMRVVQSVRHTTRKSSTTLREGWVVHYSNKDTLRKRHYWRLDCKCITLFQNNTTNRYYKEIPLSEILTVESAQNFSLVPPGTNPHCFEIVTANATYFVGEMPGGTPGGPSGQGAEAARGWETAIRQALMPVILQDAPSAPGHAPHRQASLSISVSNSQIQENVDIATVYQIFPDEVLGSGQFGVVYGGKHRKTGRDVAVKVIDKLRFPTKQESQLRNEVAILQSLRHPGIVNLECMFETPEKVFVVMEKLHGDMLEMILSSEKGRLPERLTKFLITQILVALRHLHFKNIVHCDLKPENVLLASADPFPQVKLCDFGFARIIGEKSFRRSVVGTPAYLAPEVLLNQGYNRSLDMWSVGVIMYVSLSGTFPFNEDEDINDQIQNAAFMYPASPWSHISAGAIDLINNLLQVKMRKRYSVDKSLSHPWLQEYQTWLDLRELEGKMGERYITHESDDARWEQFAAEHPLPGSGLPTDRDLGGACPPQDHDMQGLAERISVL

[12] = biological target: T4, Serine/threonine-protein kinase D2 (Homo sapiens); details: at 10 µM
[13] = biological target: T5, cGMP-dependent protein kinase 1 (Homo sapiens) (UniProt Q13976); details: at 1 µM
T5 sequence (whole entry): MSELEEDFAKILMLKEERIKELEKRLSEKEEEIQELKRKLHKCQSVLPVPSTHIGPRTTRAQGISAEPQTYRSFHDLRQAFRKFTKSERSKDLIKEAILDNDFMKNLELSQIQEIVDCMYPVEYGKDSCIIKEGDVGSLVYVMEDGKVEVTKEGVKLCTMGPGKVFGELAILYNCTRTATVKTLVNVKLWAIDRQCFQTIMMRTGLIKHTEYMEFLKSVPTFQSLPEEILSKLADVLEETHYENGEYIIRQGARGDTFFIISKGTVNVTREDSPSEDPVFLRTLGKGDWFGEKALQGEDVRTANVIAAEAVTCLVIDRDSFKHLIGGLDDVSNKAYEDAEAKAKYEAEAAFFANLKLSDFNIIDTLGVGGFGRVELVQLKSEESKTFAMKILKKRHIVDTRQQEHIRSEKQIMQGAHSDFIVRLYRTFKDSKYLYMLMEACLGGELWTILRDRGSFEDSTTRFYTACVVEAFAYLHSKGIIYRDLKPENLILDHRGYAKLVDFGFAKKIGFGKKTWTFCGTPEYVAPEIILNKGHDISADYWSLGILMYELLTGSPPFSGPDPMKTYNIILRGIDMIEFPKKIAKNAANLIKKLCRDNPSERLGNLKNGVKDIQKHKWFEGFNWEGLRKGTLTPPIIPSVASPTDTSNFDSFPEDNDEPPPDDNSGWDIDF

[14] = biological target: T5, cGMP-dependent protein kinase 1 (Homo sapiens); details: at 10 µM
[15] = biological target: T5, cGMP-dependent protein kinase 1 (Homo sapiens); details: at 1 µM; remark: listed apart in the source
[16] = biological target: T5, cGMP-dependent protein kinase 1 (Homo sapiens); details: at 10 µM; remark: listed apart in the source
[17] = biological target: T6, MAP kinase-activated protein kinase 5 (Homo sapiens) (UniProt Q8IW41); details: at 1 µM
T6 sequence (whole entry): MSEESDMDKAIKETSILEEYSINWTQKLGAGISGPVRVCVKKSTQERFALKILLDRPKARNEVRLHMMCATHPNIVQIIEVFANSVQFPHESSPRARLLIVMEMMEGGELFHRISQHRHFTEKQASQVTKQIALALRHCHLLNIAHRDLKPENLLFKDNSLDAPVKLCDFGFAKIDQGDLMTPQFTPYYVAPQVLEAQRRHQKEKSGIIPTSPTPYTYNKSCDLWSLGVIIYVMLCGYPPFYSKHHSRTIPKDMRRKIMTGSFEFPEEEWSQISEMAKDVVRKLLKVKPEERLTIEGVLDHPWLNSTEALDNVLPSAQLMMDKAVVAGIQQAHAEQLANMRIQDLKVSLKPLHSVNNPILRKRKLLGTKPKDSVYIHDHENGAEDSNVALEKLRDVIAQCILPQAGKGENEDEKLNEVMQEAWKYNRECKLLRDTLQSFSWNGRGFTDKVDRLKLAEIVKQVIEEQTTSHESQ

[18] = biological target: T6, MAP kinase-activated protein kinase 5 (Homo sapiens); details: at 10 µM
[19] = biological target: Serine/threonine-protein kinase N2 (Homo sapiens) (UniProt Q16513); details: at 1 µM
Chain of Serine/threonine-protein kinase N2 (Homo sapiens) (Q16513 whole entry, looked up): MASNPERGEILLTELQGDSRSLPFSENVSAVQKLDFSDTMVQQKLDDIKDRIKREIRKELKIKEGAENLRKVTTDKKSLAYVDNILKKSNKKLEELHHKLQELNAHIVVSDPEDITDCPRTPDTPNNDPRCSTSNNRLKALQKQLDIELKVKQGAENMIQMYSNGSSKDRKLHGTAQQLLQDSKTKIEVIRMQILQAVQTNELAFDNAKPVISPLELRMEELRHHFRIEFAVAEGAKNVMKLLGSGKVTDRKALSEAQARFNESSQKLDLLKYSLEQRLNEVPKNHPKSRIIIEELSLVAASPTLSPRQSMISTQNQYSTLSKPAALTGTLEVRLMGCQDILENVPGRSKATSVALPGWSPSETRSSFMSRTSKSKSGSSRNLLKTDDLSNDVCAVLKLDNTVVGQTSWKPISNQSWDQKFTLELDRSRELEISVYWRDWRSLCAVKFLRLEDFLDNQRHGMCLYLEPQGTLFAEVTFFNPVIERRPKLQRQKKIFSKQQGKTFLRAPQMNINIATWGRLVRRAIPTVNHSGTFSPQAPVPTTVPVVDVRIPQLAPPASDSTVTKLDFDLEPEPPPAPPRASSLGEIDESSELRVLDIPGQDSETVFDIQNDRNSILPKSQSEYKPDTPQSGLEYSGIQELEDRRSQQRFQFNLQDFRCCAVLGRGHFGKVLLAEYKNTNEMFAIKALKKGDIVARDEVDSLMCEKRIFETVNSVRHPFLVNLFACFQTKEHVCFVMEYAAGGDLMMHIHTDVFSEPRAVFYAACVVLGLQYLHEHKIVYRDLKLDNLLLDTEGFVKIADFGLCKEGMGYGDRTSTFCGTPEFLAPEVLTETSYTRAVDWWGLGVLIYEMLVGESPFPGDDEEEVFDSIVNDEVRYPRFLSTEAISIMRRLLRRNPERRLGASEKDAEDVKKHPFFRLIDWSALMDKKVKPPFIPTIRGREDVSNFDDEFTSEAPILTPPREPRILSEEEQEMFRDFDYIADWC

[20] = biological target: Serine/threonine-protein kinase N2 (Homo sapiens) (UniProt Q16513); details: at 10 µM

Chain of Insulin-like growth factor 1 receptor (Homo sapiens) (P08069 31-736 limits assumed): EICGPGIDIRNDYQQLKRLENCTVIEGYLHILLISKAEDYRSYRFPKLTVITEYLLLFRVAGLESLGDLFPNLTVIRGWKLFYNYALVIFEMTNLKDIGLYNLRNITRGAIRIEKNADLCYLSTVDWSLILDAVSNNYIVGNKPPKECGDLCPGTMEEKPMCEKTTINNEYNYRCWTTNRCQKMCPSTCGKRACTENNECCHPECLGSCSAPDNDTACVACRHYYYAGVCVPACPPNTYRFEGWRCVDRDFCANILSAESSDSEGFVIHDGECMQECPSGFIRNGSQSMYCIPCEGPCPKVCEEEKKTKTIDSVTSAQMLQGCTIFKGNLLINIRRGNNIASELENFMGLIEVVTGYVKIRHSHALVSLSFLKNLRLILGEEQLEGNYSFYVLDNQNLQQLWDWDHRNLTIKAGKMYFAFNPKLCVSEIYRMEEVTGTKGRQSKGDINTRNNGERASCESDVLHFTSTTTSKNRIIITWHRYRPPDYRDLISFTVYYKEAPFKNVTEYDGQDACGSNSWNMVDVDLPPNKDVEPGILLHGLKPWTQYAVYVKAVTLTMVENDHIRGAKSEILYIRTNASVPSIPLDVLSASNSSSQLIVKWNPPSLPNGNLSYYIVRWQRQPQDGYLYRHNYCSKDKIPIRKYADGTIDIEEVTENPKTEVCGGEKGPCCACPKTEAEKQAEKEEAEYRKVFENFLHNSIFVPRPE
Chain of Insulin-like growth factor 1 receptor (Homo sapiens) (P08069 741-1367 limits assumed): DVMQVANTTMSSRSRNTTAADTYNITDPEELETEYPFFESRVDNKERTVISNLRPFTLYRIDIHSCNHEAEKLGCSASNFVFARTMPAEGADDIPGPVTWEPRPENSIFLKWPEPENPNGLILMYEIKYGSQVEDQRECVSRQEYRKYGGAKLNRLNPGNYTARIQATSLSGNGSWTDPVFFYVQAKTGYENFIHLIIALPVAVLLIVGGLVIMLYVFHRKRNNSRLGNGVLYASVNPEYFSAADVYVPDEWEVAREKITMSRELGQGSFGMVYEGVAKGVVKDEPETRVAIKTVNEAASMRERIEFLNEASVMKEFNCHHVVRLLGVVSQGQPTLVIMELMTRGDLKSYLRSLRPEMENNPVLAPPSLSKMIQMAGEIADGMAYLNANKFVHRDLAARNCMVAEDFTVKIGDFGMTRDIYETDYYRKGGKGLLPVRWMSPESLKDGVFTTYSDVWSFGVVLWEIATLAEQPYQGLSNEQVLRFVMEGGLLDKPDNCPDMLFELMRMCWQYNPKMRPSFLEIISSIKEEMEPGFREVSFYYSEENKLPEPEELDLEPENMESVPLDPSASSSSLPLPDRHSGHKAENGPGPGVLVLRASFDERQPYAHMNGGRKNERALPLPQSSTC

| SMILES | residual activity [1] [%] | residual activity [2] [%] | residual activity [3] [%] | residual activity [4] [%] | residual activity [5] [%] | residual activity [6] [%] | residual activity [7] | residual activity [8] [%] | residual activity [9] [%] | residual activity [10] [%] | residual activity [11] [%] | residual activity [12] [%] | residual activity [13] [%] | residual activity [14] [%] | residual activity [15] [%] | residual activity [16] [%] | residual activity [17] [%] | residual activity [18] [%] | residual activity [19] [%] | residual activity [20] [%] |
| --- | --- | --- | --- | --- | --- | --- | --- | --- | --- | --- | --- | --- | --- | --- | --- | --- | --- | --- | --- | --- |
| C[S+]([O-])c1ccc(-c2nc(-c3ccc(F)cc3)c(-c3ccncc3)[nH]2)cc1 (stereo not given) | 117 | 111 | 79 | 77 | 105 | 104 | 105% (inactive) | 101 | 123 | 66 | 105 | 90 | 101 | 99 | 125 | 107 | 145 | 104 | 103 | 107 |
| COc1cc2ncnc(Nc3ccc(OCc4ccccc4)cc3)c2cc1OC | 129 | 108 | 109 | 97 | 124 | 114 | 95% (inactive) | 68 | 93 | 113 | 98 | 98 | 115 | 125 | 72 | 88 | 111 | 83 | 109 | 111 |
| N/C(=N\[N+](=O)[O-])N/N=C\c1ccc(-c2cccc([N+](=O)[O-])c2)o1 | 76 | 98 | 84 | 83 | – | – | – | – | – | – | – | – | – | – | – | – | – | – | – | – |
| O=C1c2ccccc2-c2nc3nnnn3nc21 | 83 | 108 | 117 | 83 | – | – | – | – | 104 | 106 | – | – | – | – | – | – | – | – | – | – |
| O=C1NC(=O)c2c1c1c3ccccc3n3c1c1c2c2ccccc2n1C1CCC3O1 | – | – | 89 | 81 | 7 | 13 | – | – | 87 | 49 | 92 | 90 | 84 | 73 | 76 | 74 | – | – | 47 | 25 |
| CC(C)(C)c1cc(C=C(C#N)C#N)cc(Br)c1O | 101 | 101 | – | – | 103 | 75 | 107% (inactive) | – | 98 | 117 | 100 | 105 | 107 | – | 66 | 60 | 107 | 65 | 104 | 117 |
| c1cc(-c2cnn3cc(-c4ccc(OCCN5CCCCC5)cc4)cnc23)ccn1 | 143 | – | 106 | – | – | – | – | 86 | – | 54 | – | – | 73 | 25 | 66 | 12 | – | – | 47 | 6 |
| CCc1nc(-c2ccc(OC)cc2)[nH]c1-c1ccncc1 | 128 | 104 | 105 | 73 | 108 | 105 | 107% (inactive) | 105 | – | – | – | – | – | – | – | – | – | – | 102 | 74 |
| O=C1Nc2ccc3ncsc3c2/C1=C/c1c[nH]cn1 | 68 | 53 | 23 | 5 | 49 | 10 | 85% (inactive) | 73 | 5 | 4 | 30 | 3 | 13 | 2 | 7 | 1 | 49 | 18 | 4 | 2 |
